These results are taken from the OligoGym collection.
Also: reference of the scale not given here.

For one assay, the target named is FXN. Briefly: pooled miR-30 sensor sort-seq; sequence = guide strand. The settings on record: shRNA.
Consider ATAACGCTTAGGTCCACTGGAT, for which the sensor-assay potency score (higher = more potent) is -1.03. TTGGTTTTTAAGGCTTTAGTGA registered a sensor-assay potency score (higher = more potent) of -0.944. Still for that read-out and setting: the same measure for TTTGACATTCCAAATCTGGTTG: -0.256; for TAGTCTTTCATAGGTGGTCTCA: -0.873. Sequence TCTGCTAAAGAGTCCAGCGTTT yielded a sensor-assay potency score (higher = more potent) of -0.618. Still for that read-out and setting: the same measure for TGGTCTCATCTAGAGAGCCTGG: -1.32; for TGTTGATCACATAGGTTCCTAG: -0.584; for TTTCATAGGTGGTCTCATCTAG: -0.00192. Same read-out and setting: the same measure for TAGGTGGTCTCATCTAGAGAGC: -1.48.

Another assay has as its target FXR1. The assay is described as above. The note with it: shRNA.
Turning to TTGCTCTTGAATATACCTCTAC, the sensor-assay potency score (higher = more potent) is -0.669. Sequence TTCAATCACATCTTTTGCCATT displayed a sensor-assay potency score (higher = more potent) of -1.45. TTTCTTGAATAACTTTGCCATT had a sensor-assay potency score (higher = more potent) of -1.55. With TATACCTCTACTTCATCTCCTT, the sensor-assay potency score (higher = more potent) came to 0.473. The same measure, in the same setting: the same measure for TATTTTATAACACAGTAGGTGT: -0.648. Still for that read-out and setting: the same measure for TTCATTTCTGGACATAAGCATC: -1.34; for TATTAATCTTTTCTTCTCCTGG: -0.0994; for TTGAGCACAGAACTGATGGAGG: -0.647.

As for TAAGCATCAACTTCGTACGAAT, the sensor-assay potency score (higher = more potent) is -0.962. Same read-out and setting: the value for TTATTTTCAAAAACAACTGTAA was -0.406; that for TGTCTCGATCATCTTCTCCTGC was 0.196.
